In all, about 310,000 compounds went through this assay and about 14,000 (4.5%) showed an effect of 50% or more. The effect is printed as a negative number. This is one part of a sample in which strong results are shown more often than they occur.
The compounds below were run against human ether-à-go-go-related gene (hERG) potassium channel (human, UniProt Q12809) (assay: primary screen, population patch clamp on CHO cells stably expressing hERG; higher = less effect of the substance).
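Also: peak tail current of the secondary pulse compared with the same well before compound.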

human ether-à-go-go-related gene (hERG) potassium channel, sequence (Q12809 whole entry, looked up): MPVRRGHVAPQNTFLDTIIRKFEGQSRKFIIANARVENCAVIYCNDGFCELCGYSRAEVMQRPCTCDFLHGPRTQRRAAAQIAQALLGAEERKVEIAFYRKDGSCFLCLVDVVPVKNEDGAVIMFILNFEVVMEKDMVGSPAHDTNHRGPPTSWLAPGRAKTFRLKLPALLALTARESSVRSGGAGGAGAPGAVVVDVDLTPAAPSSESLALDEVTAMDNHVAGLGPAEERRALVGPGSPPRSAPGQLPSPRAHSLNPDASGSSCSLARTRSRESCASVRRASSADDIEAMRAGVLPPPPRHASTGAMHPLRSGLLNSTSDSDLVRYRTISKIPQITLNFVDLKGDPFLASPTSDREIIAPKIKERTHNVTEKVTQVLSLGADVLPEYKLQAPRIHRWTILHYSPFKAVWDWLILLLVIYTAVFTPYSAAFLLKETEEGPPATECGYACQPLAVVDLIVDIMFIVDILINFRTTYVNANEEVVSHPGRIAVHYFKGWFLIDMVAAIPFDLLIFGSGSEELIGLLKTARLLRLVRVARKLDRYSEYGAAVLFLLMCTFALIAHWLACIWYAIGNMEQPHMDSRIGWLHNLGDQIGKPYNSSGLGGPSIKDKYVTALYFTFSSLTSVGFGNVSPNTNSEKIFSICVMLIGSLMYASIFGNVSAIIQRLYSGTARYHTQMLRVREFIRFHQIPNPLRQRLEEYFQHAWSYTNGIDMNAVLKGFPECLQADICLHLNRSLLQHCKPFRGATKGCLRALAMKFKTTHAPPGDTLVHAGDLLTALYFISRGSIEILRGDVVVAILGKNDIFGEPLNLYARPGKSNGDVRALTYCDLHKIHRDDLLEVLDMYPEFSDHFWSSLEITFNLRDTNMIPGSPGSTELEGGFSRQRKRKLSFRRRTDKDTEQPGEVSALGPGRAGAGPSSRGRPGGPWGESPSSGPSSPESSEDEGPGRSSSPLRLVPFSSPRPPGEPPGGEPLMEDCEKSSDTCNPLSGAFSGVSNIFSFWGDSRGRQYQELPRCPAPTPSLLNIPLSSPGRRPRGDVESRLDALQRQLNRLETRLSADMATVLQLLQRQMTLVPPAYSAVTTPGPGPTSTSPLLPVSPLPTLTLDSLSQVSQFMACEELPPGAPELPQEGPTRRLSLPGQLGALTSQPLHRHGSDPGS

Compound	hERG current change (%, negative = inhibition) at 10uM [%]
Cc1c(C(=O)NCc2ccccn2)sc2nc(-c3ccccc3)cn12	-18.6
CC(C)C1N=C2c3ccccc3N=C(SCC(=O)c3ccc(O)c(O)c3)N2C1=O (stereo not shown)	-23.1
CCc1nc2ccc(C(=O)NCCCN3CCN(c4ccc(F)cc4)CC3)cc2nc1CC	-66.4
COc1cc(NC(=O)CN2C3CCC2CC(O)(c2cccnc2)C3)cc(OC)c1 (stereo not shown)	-60.9
C/C(=N/Nc1ccccc1[N+](=O)[O-])c1ccc([N+](=O)[O-])cc1	5.07
COc1ccc(-c2cc(C)no2)cc1S(=O)(=O)NCCCN1CCN(c2ccccc2)CC1	-68
OC1CCC(Nc2ncnc3sccc23)CC1 (stereo not shown)	13.2
COc1cccc(-c2nc(CS(=O)(=O)CC(=O)NC3CC3)c(C)o2)c1	16.1
Cc1ccc(SC(C)c2nc(-c3cccnc3)no2)cc1 (stereo not shown)	-30.5
CN(Cc1c(O)ccc2c1oc(=O)c1ccccc12)C1CCCCC1	-42.8
O=C(/C=C/c1cn(-c2ccccc2)nc1-c1cccnc1)N1CCCCC1	-49.7
O=C(NC1CC2CCCC(C1)N2C(=O)Nc1ccccc1)C1CC1 (stereo not shown)	6.44
Cc1cccc(NC(=O)CCN2CCN(C)CC2)c1.Cl	6.48
CC(C)(Oc1ccc(Cl)cc1)C(=O)OCC(=O)N1CCN(c2ccccc2)CC1	-7.02
COc1ccc(CC(=O)N2CCN(c3ccc(F)cc3)CC2)cc1	1.52
c1ccc2oc(-c3[nH]ncc3CN(Cc3ccncc3)CC3CCCO3)cc2c1 (stereo not shown)	-22.6
CCCC(=O)OCC(=O)Nc1cc(Cl)ccc1[N+](=O)[O-]	16.8
Cc1cnc(C(=O)N2CCCC(C(=O)c3ccc(C(F)(F)F)cc3)C2)cn1 (stereo not shown)	-17.7
COc1ccc(C(=O)CNc2ccccc2C#N)cc1	28.1
CC(=O)Oc1ccc(C(=O)Nc2ccccc2C(=O)Nc2cccc(C(=O)O)c2)cc1	13
COc1ccc(-n2cc(CNCCc3cscn3)c(-c3ccccc3Cl)n2)cc1	-64.5
COc1ccc(C(=O)Nc2ccc(NC(=O)c3cccs3)cc2)cc1[N+](=O)[O-]	5.49

Compound	hERG current change (%, negative = inhibition) at 10uM [%]
COc1cc(C(=O)NCCCN2CCCC2=O)cc(Br)c1OCc1ccccc1	-50.7
Cc1ccc2c(c1)N(C(=O)CCC(=O)NCCCN1CC(C)CC(C)C1)CCO2 (stereo not shown)	-56.2
CCOc1ccccc1NC(=O)CSc1nnc(-c2ccccc2Cl)n1Cc1ccco1	-32
O=C(NC1CCN(Cc2ccccc2)CC1)c1ccc2c(c1)OCCCO2	-37.1
COCc1cc(=O)[nH]c(Nc2nc(C)c3ccccc3n2)n1	-8.74
O=C(O)c1ccc(CNC(=O)c2ccc(S(=O)(=O)N3CCCCC3)cc2)cc1	-1.88
CC1(C)C2CC=C(/C=N/NC(=O)c3ccccc3Br)C1C2 (stereo not shown)	-2.58
Cc1nc(COc2ccc(C(=O)Nc3ccccc3N3CCOCC3)cc2)cs1	-49.1
Cc1cc(N2CCN(C)CC2)nc2ccc(NC(=S)NCCN3CCc4ccccc4C3)cc12	-23.7
O=C(CN1CCN(c2ccc(Cl)cc2[N+](=O)[O-])CC1)N1CCOCC1	-33.6
CCCn1c(N)c(C(=O)COC(=O)c2c(C)noc2C)c(=O)n(C)c1=O	-21
COc1ccc2cc(CN(CCCN3CCOCC3)Cc3nnnn3C3CCCC3)c(=O)[nH]c2c1	-59.7
Cc1ccc(-c2ccc(/C=N/N3C(=O)C4C5C=CC(C6CC56)C4C3=O)o2)c([N+](=O)[O-])c1 (stereo not shown)	-12.5
Cc1cccc(CN2CCOCCS2(=O)=O)c1	10.2
COc1cc(F)ccc1CN1CCC(n2nccc2NC(=O)C2CCOC2)CC1 (stereo not shown)	-14.5
CCN(CC)S(=O)(=O)c1ccc2c(c1)nc(SCC(=O)N1CCCCCC1)n2-c1ccc(OC)cc1	-21
CN(C)CCNC(=O)c1ccc2c(c1)NC(=O)c1ccccc1S2	17.3
COc1ccc(-n2c(C)nc3cc(C(=O)N4CCOCC4)ccc32)cc1	-14.1
Clc1cccc(-c2sc(Nc3ccccc3)n[n+]2-c2ccccc2)c1Cl.[Cl-]	5.53
CCn1c2ccc(F)cc2c2nnc(SCCN3CCCCC3)nc21	-61
N/C(Cc1nc(-c2ccc(F)cc2)cs1)=N\O	13.7
